Where “and” joins values, the source holds several entries; their conditions need not be identical. Identical values can stand only once. About 2,000 (36%) of roughly 5,500 compounds were called active. About 18% were inconclusive and are not listed. Cut-off read from the data, not from the text of the source: active = normalized growth mostly below about 0.91 (no sharp cut-off); inconclusive = no clear call, values can overlap the other calls; inactive = mostly above about 0.92. The list shows a part of the results. Where a structure was tested more than once in an assay, its records may differ in their call.
Assay: chemical genetic growth profiling, strain panel (AID 1159580);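 note: tested at 20 µM; growth read once vehicle control cultures reached saturation at 30 °C; 1 = growth at the plate median or of vehicle wells; lower values mean less growth of the strain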
Settings: S. cerevisiae deletion strains, growth OD
[1] = locus YAL013W, strain DEP1, stronger effect = lower value
[2] = locus YDR150W, strain NUM1, stronger effect = lower value
[3] = locus YHR030C, strain SLT2, stronger effect = lower value
[4] = locus YHR079C, strain IRE1, stronger effect = lower value
[5] = locus YJL095W, strain BCK1, stronger effect = lower value
[6] = locus YJR066W, strain TOR1, stronger effect = lower value
[7] = locus YJR075W, strain HOC1, stronger effect = lower value
[8] = locus YLR113W, strain HOG1, stronger effect = lower value
[9] = locus YMR307W, strain GAS1, stronger effect = lower value
[10] = locus YNL128W, strain TEP1, stronger effect = lower value
[11] = locus YNL153C, strain GIM3, stronger effect = lower value
[12] = locus YNL183C, strain NPR1, stronger effect = lower value
[13] = locus YOR231W, strain MKK1, stronger effect = lower value
[14] = locus YPL256C, strain CLN2, stronger effect = lower value

Measured: normalized growth

O=C(O)c1ccccc1Nc1cccc(OCc2ccc3ccccc3n2)c1
inactive: [1] 0.996 | locus YAL040C, strain CLN3, stronger effect = lower value 0.932 | locus YCL061C, strain MRC1 (second series), stronger effect = lower value 0.997 | [2] 1 | locus YDR363W, strain ESC2, stronger effect = lower value 1 | locus YER002W, strain NOP16, stronger effect = lower value 1.01 | locus YGR078C, strain PAC10, stronger effect = lower value 0.967 | [3] 1.03 | [4] 1.03 | [5] 1.05 | [6] 0.968 | [7] 1.01 | [8] 1.01 | locus YMR263W, strain SAP30, stronger effect = lower value 0.999 | [9] 1.04 | [10] 0.957 | [11] 1.04 | locus YNL175C, strain NOP13, stronger effect = lower value 0.94 | [12] 0.981 | locus YNL197C, strain WHI3, stronger effect = lower value 0.934 | locus YNL224C, strain SQS1, stronger effect = lower value 0.95 | locus YNL322C, strain KRE1, stronger effect = lower value 1.02 | locus YOR083W, strain WHI5 (second series), stronger effect = lower value 0.959 | [13] 1.02 | locus YPL241C, strain CIN2, stronger effect = lower value 0.989 | [14] 1.02

O=C(O)c1ccccc1Nc1cccc(C(F)(F)F)c1
inactive: locus YBR023C, strain chs3, stronger effect = lower value 0.924 | locus YBR229C, strain ROT2, stronger effect = lower value 0.983 | locus YCL029C, strain bik1, stronger effect = lower value 0.999 | locus YDL101C, strain DUN1, stronger effect = lower value 0.972 | locus YDL185W, strain tfp1, stronger effect = lower value 0.979 | locus YDL192W, strain arf1, stronger effect = lower value 0.974 | locus YDR101C, strain arx1, stronger effect = lower value 0.984 | [2] 0.996 | locus YDR162C, strain NBP2, stronger effect = lower value 0.852 | locus YDR195W, strain ref2 0.998 | locus YDR318W, strain mcm21, stronger effect = lower value 0.959 | locus YDR388W, stronger effect = lower value 0.975 | locus YEL061C, strain CIN8, stronger effect = lower value 0.952 | locus YER110C, stronger effect = lower value 1.01 | locus YGL078C, strain dbp3, stronger effect = lower value 0.979 | locus YGL086W, strain mad1, stronger effect = lower value 0.96 | locus YGL248W, strain PDE1, stronger effect = lower value 0.92 | locus YGR135W, strain pre9, stronger effect = lower value 0.895 | locus YHR013C, strain ard1, stronger effect = lower value 0.988 | locus YHR079C, strain IRE1 (second series), stronger effect = lower value 0.988 | locus YHR094C, strain hxt1, stronger effect = lower value 1 | locus YHR200W, strain rpn10, stronger effect = lower value 0.95 | locus YIL073C, strain SPO22, stronger effect = lower value 0.858 | locus YIL125W, strain kgd1, stronger effect = lower value 0.981 | locus YIR030C, strain dcg1, stronger effect = lower value 0.965 | locus YJL134W, strain LCB3, stronger effect = lower value 0.994 | locus YJL168C, strain set2, stronger effect = lower value 0.99 | locus YJL187C, strain SWE1 (second series), stronger effect = lower value 0.941 | [7] 0.93 | locus YKL009W, strain mrt4, stronger effect = lower value 0.896 | locus YKL068W, stronger effect = lower value 0.99 | locus YKL085W, strain MDH1 (second series), stronger effect = lower value 0.957 | locus YKL085W, strain MDH1, stronger effect = lower value 0.957 | locus YKL190W, strain CNB1, stronger effect = lower value 0.962 | locus YLR039C, strain RIC1, stronger effect = lower value 0.808 | locus YLR058C, strain SHM2, stronger effect = lower value 0.951 | locus YLR102C, strain apc9, stronger effect = lower value 0.982 | locus YLR262C, strain YPT6, stronger effect = lower value 0.821 | locus YLR268W, strain sec22, stronger effect = lower value 0.914 | locus YLR357W, strain rsc2, stronger effect = lower value 0.873 | locus YLR371W, strain rom2, stronger effect = lower value 0.987 | locus YML016C, strain PPZ1, stronger effect = lower value 0.991 | locus YML032C, strain rad52, stronger effect = lower value 0.933 | locus YML124C, strain tub3, stronger effect = lower value 0.97 | locus YMR078C, strain ctf18, stronger effect = lower value 0.98 | locus YMR223W, strain ubp8, stronger effect = lower value 0.945 | [9] 0.842 | locus YNL067W, strain RPL9B, stronger effect = lower value 0.967 | [10] 1.01 | [11] 0.937 | locus YNL248C, strain rpa49, stronger effect = lower value 0.921 | locus YNL250W, strain rad50, stronger effect = lower value 0.994 | locus YNL271C, strain bni1, stronger effect = lower value 0.982 | locus YNL298W, strain CLA4, stronger effect = lower value 0.928 | locus YNR052C, strain pop2, stronger effect = lower value 0.993 | locus YOL012C, strain htz1 0.909 | locus YOL147C, strain pex11, stronger effect = lower value 0.975 | locus YOR061W, strain CKA2, stronger effect = lower value 0.947 | locus YOR069W, strain VPS5, stronger effect = lower value 0.991 | locus YOR136W, strain idh2, stronger effect = lower value 0.983 | locus YOR144C, strain elg1, stronger effect = lower value 0.978 | locus YOR316C, strain cot1, stronger effect = lower value 0.988 | locus YPL106C, strain sse1, stronger effect = lower value 0.968 | locus YPR119W, strain clb2, stronger effect = lower value 0.988 | locus YPR141C, strain kar3, stronger effect = lower value 0.99 | locus YPR163C, strain tif3, stronger effect = lower value 0.952 | locus YPR167C, strain met16, stronger effect = lower value 0.944 | strain wtn01, stronger effect = lower value 0.954
0.119 (active) and 0.83 (inactive): [5]
active: [1] 0.857 | locus YAL021C, strain ccr4, stronger effect = lower value 0.847 | locus YAL026C, strain drs2, stronger effect = lower value 0.837 | locus YAL030W, strain snc1, stronger effect = lower value 0.817 | locus YBL061C, strain skt5, stronger effect = lower value 0.845 | locus YBR009C, strain hhf1, stronger effect = lower value 0.848 | locus YBR021W, strain FUR4, stronger effect = lower value 0.764 | locus YBR171W, strain sec66, stronger effect = lower value 0.69 | locus YBR231C, strain swc5, stronger effect = lower value 0.827 | locus YBR279W, strain paf1, stronger effect = lower value 0.859 | locus YCL011C, strain gbp2, stronger effect = lower value 0.86 | locus YCL016C, strain dcc1, stronger effect = lower value 0.87 | locus YCL069W, strain vba3, stronger effect = lower value 0.834 | locus YCR088W, strain abp1, stronger effect = lower value 0.793 | locus YDL005C, strain med2, stronger effect = lower value 0.882 | locus YDL035C, strain GPR1, stronger effect = lower value 0.844 | locus YDL040C, strain nat1, stronger effect = lower value 0.852 | locus YDL074C, strain BRE1, stronger effect = lower value 0.768 | locus YDR001C, strain nth1, stronger effect = lower value 0.805 | locus YDR069C, strain doa4, stronger effect = lower value 0.896 | locus YDR137W, strain rgp1, stronger effect = lower value 0.623 | locus YDR159W, strain sac3, stronger effect = lower value 0.661 | locus YDR297W, strain sur2, stronger effect = lower value 0.849 | locus YDR334W, strain swr1, stronger effect = lower value 0.788 | locus YDR335W, strain msn5, stronger effect = lower value 0.849 | locus YDR392W, strain spt3, stronger effect = lower value 0.721 | locus YDR502C, strain sam2, stronger effect = lower value 0.915 | locus YEL003W, strain gim4, stronger effect = lower value 0.842 | locus YEL037C, strain rad23, stronger effect = lower value 0.831 | locus YEL061C, strain CIN8 (second series), stronger effect = lower value 0.815 | locus YER015W, strain faa2, stronger effect = lower value 0.869 | locus YER016W, strain bim1, stronger effect = lower value 0.837 | locus YER111C, strain swi4, stronger effect = lower value 0.829 | locus YER155C, strain BEM2 (second series), stronger effect = lower value 0.763 | locus YER155C, strain BEM2, stronger effect = lower value 0.914 | locus YER167W, strain BCK2, stronger effect = lower value 0.833 | locus YFR010W, strain ubp6, stronger effect = lower value 0.858 | locus YGL167C, strain pmr1, stronger effect = lower value 0.751 | locus YGL173C, strain kem1, stronger effect = lower value 0.843 | locus YGL227W, strain vid30, stronger effect = lower value 0.812 | locus YGL240W, strain doc1, stronger effect = lower value 0.853 | locus YGL253W, strain hxk2, stronger effect = lower value 0.811 | locus YGR229C, strain SMI1, stronger effect = lower value 0.727 | locus YGR252W, strain gcn5, stronger effect = lower value 0.645 | locus YHR027C, strain rpn1, stronger effect = lower value 0.862 | [4] 0.126 | locus YHR129C, strain ARP1, stronger effect = lower value 0.918 | locus YHR142W, strain chs7, stronger effect = lower value 0.775 | locus YIL066C, strain RNR3, stronger effect = lower value 0.824 | locus YJL092W, strain hpr5, stronger effect = lower value 0.801 | locus YJL095W, strain BCK1 (second series), stronger effect = lower value 0.848 | locus YJL115W, strain asf1, stronger effect = lower value 0.843 | locus YJL129C, strain trk1, stronger effect = lower value 0.565 | locus YJL154C, strain vps35, stronger effect = lower value 0.792 | locus YJL164C, strain tpk1, stronger effect = lower value 0.873 | locus YJL166W, strain qcr8, stronger effect = lower value 0.853 | locus YJL187C, strain SWE1, stronger effect = lower value 0.833 | locus YJR043C, strain POL32, stronger effect = lower value 0.775 | [6] 0.00921 | locus YKL160W, strain elf1, stronger effect = lower value 0.835 | locus YKR001C, strain vps1, stronger effect = lower value 0.85 | locus YKR026C, strain gcn3, stronger effect = lower value 0.79 | locus YKR091W, strain srl3, stronger effect = lower value 0.826 | locus YLL001W, strain dnm1, stronger effect = lower value 0.833 | locus YLL026W, stronger effect = lower value 0.829 | locus YLL041C, strain sdh2, stronger effect = lower value 0.803 | locus YLR027C, strain aat2, stronger effect = lower value 0.865 | [8] 0.137 | locus YLR221C, strain rsa3, stronger effect = lower value 0.838 | locus YLR258W, strain gsy2, stronger effect = lower value 0.83 | locus YLR262C, strain YPT6 (second series), stronger effect = lower value 0.634 | locus YLR320W, strain mms22, stronger effect = lower value 0.833 | locus YLR330W, strain CHS5, stronger effect = lower value 0.883 | locus YLR342W, strain FKS1 (second series), stronger effect = lower value 0.713 | locus YLR342W, strain FKS1, stronger effect = lower value 0.831 | locus YLR370C, strain arc18, stronger effect = lower value 0.808 | locus YLR384C, strain iki3, stronger effect = lower value 0.818 | locus YLR418C, strain cdc73, stronger effect = lower value 0.729 | locus YML120C, strain ndi1, stronger effect = lower value 0.842 | locus YMR058W, strain fet3, stronger effect = lower value 0.824 | locus YMR125W, strain sto1, stronger effect = lower value 0.835 | locus YMR129W, stronger effect = lower value 0.812 | locus YMR205C, strain PFK2, stronger effect = lower value 0.81 | locus YMR231W, strain pep5, stronger effect = lower value 0.817 | locus YNL071W, strain lat1, stronger effect = lower value 0.849 | [12] 0.0159 | locus YNL209W, strain ssb2, stronger effect = lower value 0.862 | locus YNL233W, strain BNI4, stronger effect = lower value 0.852 | locus YNL307C, strain MCK1, stronger effect = lower value 0.695 | locus YNL322C, strain KRE1 (second series), stronger effect = lower value 0.801 | locus YNR049C, strain mso1, stronger effect = lower value 0.813 | locus YOR001W, strain rrp6, stronger effect = lower value 0.872 | locus YOR070C, strain gyp1, stronger effect = lower value 0.848 | locus YOR080W, strain dia2, stronger effect = lower value 0.847 | locus YOR083W, strain WHI5, stronger effect = lower value 0.834 | locus YOR106W, strain vam3, stronger effect = lower value 0.821 | locus YOR184W, strain ser1, stronger effect = lower value 0.819 | [13] 0.105 | locus YOR265W, strain rbl2, stronger effect = lower value 0.843 | locus YOR270C, strain vph1, stronger effect = lower value 0.674 | locus YOR290C, strain snf2, stronger effect = lower value 0.852 | locus YPL051W, strain arl3, stronger effect = lower value 0.831 | locus YPL078C, strain atp4, stronger effect = lower value 0.807 | locus YPL240C, strain hsp82, stronger effect = lower value 0.836 | [14] 0.116
0.134 (active) and 0.985 (inactive): [3]
